From PubChem BioAssay (EPA / NIEHS)
Several values for one entry are separate records, joined by “and”; a condition that tells them apart may be missing. Identical values can stand only once. Records with an inconclusive call do not appear. Some compounds were tested as several samples or in several runs, with calls that do not always agree. Activity calls are given as the source filed them. Rule for the calls, unless noted: active = hit-call score of the fitted dose curve at least 0.9, where 1 is the maximum; inconclusive = response in the unintended direction; inactive = score below 0.9.

Legend:
[1] = target: Aryl hydrocarbon receptor (Homo sapiens) (UniProt P35869); assay: ATG_Ahr_CIS: Attagene CIS-FACTORIAL HepG2 Assay for human Aryl Hydrocarbon Receptor (Ahr) (AID 2282930; active = hit-call score of the fitted dose curve at least 0.9, where 1 is the maximum; inactive = score below 0.9); details: HepG2 AhR cis-factorial reporter transcription; actives raise or lower the signal
In short: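 Values derive from bidirectional fitting against DMSO negative control. Underlying signal: cis-element reporter mRNA in transiently transfected HepG2, harvested 24 h post-dose and measured by RT-PCR plus capillary electrophoresis.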

[2] = target: Transcription factor E2F1 (Homo sapiens) (UniProt Q01094); assay: ATG_E2F_CIS: Attagene CIS-FACTORIAL HepG2 Assay for human E2F Transcription Factor 1 (AID 2282935; active = hit-call score of the fitted dose curve at least 0.9, where 1 is the maximum; inactive = score below 0.9); details: HepG2 Attagene cis-reporter, E2F reporter RNA transcripts; actives raise or lower the signal
In short: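 First, HepG2 cells were transfected with reporter transcription units. Next, they were dosed for 24 h. Then RNA was isolated, converted to cDNA, PCR-amplified, FAM-labeled, HpaI-digested and analyzed by capillary electrophoresis.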

[3] = ATG_GLI_CIS: Attagene CIS-FACTORIAL HepG2 Assay for human Zinc Finger Protein GLI1 (AID 2282945; active = hit-call score of the fitted dose curve at least 0.9, where 1 is the maximum; inactive = score below 0.9); details: HepG2, Attagene cis-factorial reporter mRNA, GLI element; actives raise or lower the signal
In short: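 HepG2 cells transiently transfected with cis-promoter multiplexed reporter units report endogenous transcription factor activity. After 24 h chemical exposure, reporter mRNA was quantified by RT-PCR, 6-FAM labelling, HpaI digestion and capillary electrophoresis, with bidirectional fitting against DMSO.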

[4] = ATG_PBREM_CIS: Attagene CIS-FACTORIAL HepG2 Assay for human Phenobarbital-responsive Enhancer Module (PBREM) (AID 2282955; active = hit-call score of the fitted dose curve at least 0.9, where 1 is the maximum; inactive = score below 0.9); details: HepG2 PBREM cis-reporter, Attagene multiplexed transcription; actives raise or lower the signal
In short: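 HepG2 cells transiently transfected with multiple cis-regulated reporter transcription units; endogenous factor activity at the PBREM element measured as reporter mRNA 24 h after dosing, via RT-PCR and capillary electrophoresis of fluorescent fragments; bidirectional fitting versus DMSO.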

[5] = ATG_PXRE_CIS: Attagene CIS-FACTORIAL HepG2 Assay for human Pregnane X Receptor Element (PXRE) (AID 2282957; active = hit-call score of the fitted dose curve at least 0.9, where 1 is the maximum; inactive = score below 0.9); details: HepG2 Attagene CIS-FACTORIAL PXRE reporter, mRNA; actives raise or lower the signal
In short: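 Using HepG2 transfected with multiple reporter transcription units, endogenous factor-driven transcription was scored as reporter mRNA after 24 h exposure.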

[6] = ATG_SREBP_CIS: Attagene CIS-FACTORIAL HepG2 Assay for human Sterol Regulatory Element Binding (SREBP) (AID 2282962; active = hit-call score of the fitted dose curve at least 0.9, where 1 is the maximum; inactive = score below 0.9); details: HepG2 Attagene cis-factorial SREBP reporter, mRNA; actives raise or lower the signal
In short: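 Endogenous factor activity is measured in HepG2 through multiplexed reporter units under cis-element control. Following a 24 h incubation, reporter transcripts are reverse-transcribed, PCR-amplified and sized by capillary electrophoresis; activity is fitted in both directions relative to DMSO.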

[7] = ATG_Oct_MLP_CIS: Attagene CIS-FACTORIAL HepG2 Assay for human Octamer-Binding Transcription Factor (Oct) (AID 2282993; active = hit-call score of the fitted dose curve at least 0.9, where 1 is the maximum; inactive = score below 0.9); details: HepG2 Attagene cis-factorial Oct reporter, mRNA; actives raise or lower the signal
In short: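 Read-out: reporter mRNA via RT-PCR plus capillary electrophoresis of 6-FAM-labelled fragments. Transiently transfected HepG2, 24 h exposure, endogenous TF activity on cis elements. Gain or loss of signal fitted relative to DMSO.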

[8] = target: human Peroxisome Proliferator-activated Receptor alpha (PPARa), PPARA (gene 5465) (UniProt Q07869); assay: ATG_PPARa_TRANS: Attagene TRANS-FACTORIAL HepG2 Assay for human Peroxisome Proliferator-activated Receptor alpha (PPARa) (AID 2283001)
In short: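 Cells (HepG2) are transfected with multiple reporter transcription units, exposed to chemical for 24 h, then total RNA is reverse-transcribed and amplified. Labelled products are quantified by capillary electrophoresis; induction is referenced to DMSO.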

[9] = target: Peroxisome proliferator-activated receptor gamma (Homo sapiens) (UniProt P37231); assay: ATG_PPARg_TRANS: Attagene TRANS-FACTORIAL HepG2 Assay for human Peroxisome Proliferator-activated Receptor-gamma (PPARg) (AID 2283007)
In short: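 HepG2 cells transiently transfected with multiplexed GAL4-UAS reporter units and exogenous chimeric NR-Gal4 proteins; reporter mRNA quantified after 24 h compound exposure by RT-PCR, fluorescent labelling, HpaI digestion and capillary electrophoresis; gain-of-signal fitted versus DMSO baseline.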

[10] = target: Retinoic acid receptor RXR-alpha (Homo sapiens) (UniProt P19793); assay: ATG_RXRa_TRANS: Attagene TRANS-FACTORIAL HepG2 Assay for human Retinoid X Receptor alpha (RXRa) (AID 2283012)
In short: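 Measures exogenous chimeric NR-GAL4 activity in transfected HepG2 liver cells after 24 h of dosing. Induced reporter mRNA was detected by RT-PCR with capillary electrophoresis, and gain of signal was analysed against DMSO.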

[11] = target: human Thyroid Receptor alpha (THRa1), THRA (gene 7067) (UniProt P10827); assay: ATG_THRa1_TRANS: Attagene TRANS-FACTORIAL HepG2 Assay for human Thyroid Receptor alpha (THRa1) (AID 2283014)
In short: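 Reporter transcript induction, read by capillary electrophoresis of 6-FAM-labelled RT-PCR products, reflects activity of a transfected THRa1-Gal4 fusion in HepG2 liver cells. Cells were dosed for 24 h; activity was fitted in the positive direction against DMSO.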

[12] = target: Cellular tumor antigen p53 (Homo sapiens) (UniProt P04637); assay: TOX21_p53_BLA_p2_ratio: Tox21 HCT-116 p53 Agonism Beta-lactamase Assay, Ratio, Phase 2 (AID 2283592)
In short: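 Plated HCT116 p53-bla cells (4000/well) received compound after 5 h, then 16 h at 37C/5% CO2. CCF4-AM added, 2 h RT. Ratio of 460 to 530 nm emission taken as the p53 reporter signal.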

[13] = target: Cellular tumor antigen p53 (Homo sapiens) (UniProt P04637); assay: TOX21_p53_BLA_p3_ratio: Tox21 HCT-116 p53 Agonism Beta-lactamase Assay, Ratio, Phase 3 (AID 2283596)
In short: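 Cells were seeded at 4000/well, rested 5 h at 37C, then dosed with DMSO compound solutions (217-fold dilution) for 16 h. CCF4-AM substrate was loaded for 2 h at room temperature, and the 460/530 nm emission ratio was fitted for gain of signal versus DMSO.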

[14] = target: Cellular tumor antigen p53 (Homo sapiens) (UniProt P04637); assay: TOX21_p53_BLA_p5_ratio: Tox21 HCT-116 p53 Agonism Beta-lactamase Assay, Ratio, Phase 5 (AID 2283599)
In short: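 HCT-116 cells carrying a p53-inducible beta-lactamase reporter were seeded at 4000 cells/well and dosed after 5 h with compound in DMSO (217-fold dilution). After 16 h at 37C, CCF4-AM substrate was added for 2 h, and the 460/530 nm emission ratio was scored as gain-of-signal versus DMSO.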

[15] = TOX21_p53_BLA_p5_viability: Viability Assessment in the Tox21 HCT-116 p53 Agonism Beta-lactamase Assay, Phase 5 (AID 2283600)
In short: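 Workflow: seed 4000 cells per well, wait 5 h, add compounds (DMSO, 217-fold dilution), incubate 16 h, load CCF4-AM 2 h, add CellTiter-Glo, read luminescence after 30 min.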

[16] = ACEA_ER_AUC_viability: ACEA Biosciences xCELLigence Real-Time Cell Analysis on Estrogen Receptor Agonism for Viability (AID 2283782);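 note: hit means loss of impedance signal meaning reduced cell growth or viability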
In short: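 Continuous-exposure impedance cell analysis uses T-47D cells in charcoal-stripped serum, eight 1:4 dilutions topping at 100 uM final, biological duplicate. Area under the growth curve at 80 h is fitted against DMSO baseline.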

[17] = ATG_AP_2_CIS: Attagene CIS-FACTORIAL HepG2 Assay for human Activator Protein 2 (AP-2) (AID 2282932; active = hit-call score of the fitted dose curve at least 0.9, where 1 is the maximum; inactive = score below 0.9); details: HepG2 AP-2 cis-reporter, Attagene transcription factor profiling; actives raise or lower the signal
In short: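 Cells (HepG2) transfected with promoter-driven reporter constructs, treated 24 h. Total RNA reverse-transcribed, reporter cDNA PCR-amplified, FAM-labelled by primer extension, digested, resolved by capillary electrophoresis. Activity fitted both directions versus DMSO.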

[18] = ATG_M_61_CIS: Attagene CIS-FACTORIAL HepG2 Assay for M61 Transcription Factor (Internal Marker) (AID 2282937; active = hit-call score of the fitted dose curve at least 0.9, where 1 is the maximum; inactive = score below 0.9); details: HepG2 Attagene CIS-FACTORIAL M61 internal marker reporter; actives raise or lower the signal
In short: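 HepG2 cells transiently transfected with cis-element-driven multiple reporter transcription units, dosed for 24 h. Reporter mRNA measured by RT-PCR, 6-FAM primer-extension labelling, HpaI digestion and capillary electrophoresis; bidirectional fit versus DMSO baseline.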

[19] = ATG_PPRE_CIS: Attagene CIS-FACTORIAL HepG2 Assay for human Peroxisome Proliferator-activated Response Element (PPRE) (AID 2282958; active = hit-call score of the fitted dose curve at least 0.9, where 1 is the maximum; inactive = score below 0.9); details: HepG2 PPRE cis-element reporter, Attagene transcription factor profiling; actives raise or lower the signal
In short: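 HepG2 cells transiently transfected with multiplexed cis-element reporter units measure endogenous transcription factor activity. After 24 h compound exposure, reporter mRNA is quantified by RT-PCR, 6-FAM labeling, HpaI digestion and capillary electrophoresis; bidirectional fits are made against DMSO baseline.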

[20] = target: Cellular tumor antigen p53 (Homo sapiens) (UniProt P04637); assay: TOX21_p53_BLA_p4_ratio: Tox21 HCT-116 p53 Agonism Beta-lactamase Assay, Ratio, Phase 4 (AID 2283601)
In short: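 HCT116 cells carrying an inducible beta-lactamase reporter were plated at 4000 cells/well, rested 5 h, then exposed to compounds in DMSO (217-fold dilution) for 16 h at 37C. CCF4-AM substrate was loaded 2 h at room temperature; 460/530 nm emission ratio scored gain-of-signal versus DMSO.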

Measured: AC50

Peroxisome proliferator-activated receptor gamma (Homo sapiens), sequence (P37231 whole entry, looked up, the tested form may be a part): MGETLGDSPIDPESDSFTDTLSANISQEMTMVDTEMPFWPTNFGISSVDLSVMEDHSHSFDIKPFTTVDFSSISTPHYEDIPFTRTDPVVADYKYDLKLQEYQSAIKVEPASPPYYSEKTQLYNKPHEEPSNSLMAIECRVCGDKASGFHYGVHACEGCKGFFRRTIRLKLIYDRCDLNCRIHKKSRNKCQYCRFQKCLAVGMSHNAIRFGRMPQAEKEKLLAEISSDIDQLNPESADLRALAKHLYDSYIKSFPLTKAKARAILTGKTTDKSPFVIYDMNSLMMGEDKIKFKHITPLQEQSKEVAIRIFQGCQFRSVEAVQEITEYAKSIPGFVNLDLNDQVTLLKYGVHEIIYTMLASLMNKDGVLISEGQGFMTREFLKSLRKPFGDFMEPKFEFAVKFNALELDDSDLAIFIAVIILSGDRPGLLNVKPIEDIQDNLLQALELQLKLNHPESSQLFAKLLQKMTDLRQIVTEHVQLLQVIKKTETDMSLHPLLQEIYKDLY
Aryl hydrocarbon receptor (Homo sapiens), sequence (P35869 whole entry, looked up): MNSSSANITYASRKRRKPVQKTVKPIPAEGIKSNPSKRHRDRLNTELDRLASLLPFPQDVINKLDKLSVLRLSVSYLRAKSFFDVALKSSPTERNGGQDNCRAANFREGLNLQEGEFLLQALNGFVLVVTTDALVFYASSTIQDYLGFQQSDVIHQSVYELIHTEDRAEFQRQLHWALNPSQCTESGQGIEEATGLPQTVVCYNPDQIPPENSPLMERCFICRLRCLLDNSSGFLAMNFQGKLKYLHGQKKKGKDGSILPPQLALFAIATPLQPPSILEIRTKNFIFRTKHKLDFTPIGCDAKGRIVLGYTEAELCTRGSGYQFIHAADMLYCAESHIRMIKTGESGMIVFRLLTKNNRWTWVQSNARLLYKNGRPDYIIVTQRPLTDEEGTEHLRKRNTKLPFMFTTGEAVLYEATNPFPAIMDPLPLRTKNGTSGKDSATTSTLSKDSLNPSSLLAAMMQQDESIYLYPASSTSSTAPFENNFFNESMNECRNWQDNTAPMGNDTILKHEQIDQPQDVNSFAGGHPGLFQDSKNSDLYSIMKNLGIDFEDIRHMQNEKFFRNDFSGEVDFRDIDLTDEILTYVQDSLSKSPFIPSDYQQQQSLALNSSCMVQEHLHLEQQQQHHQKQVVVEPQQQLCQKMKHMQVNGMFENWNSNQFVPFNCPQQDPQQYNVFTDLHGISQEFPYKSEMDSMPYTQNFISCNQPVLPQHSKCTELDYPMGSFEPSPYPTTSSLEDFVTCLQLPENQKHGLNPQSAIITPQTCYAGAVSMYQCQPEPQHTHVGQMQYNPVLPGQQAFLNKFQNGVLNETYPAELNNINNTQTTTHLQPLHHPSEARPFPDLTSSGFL
human Peroxisome Proliferator-activated Receptor alpha (PPARa), PPARA (gene 5465), sequence (Q07869 whole entry, looked up): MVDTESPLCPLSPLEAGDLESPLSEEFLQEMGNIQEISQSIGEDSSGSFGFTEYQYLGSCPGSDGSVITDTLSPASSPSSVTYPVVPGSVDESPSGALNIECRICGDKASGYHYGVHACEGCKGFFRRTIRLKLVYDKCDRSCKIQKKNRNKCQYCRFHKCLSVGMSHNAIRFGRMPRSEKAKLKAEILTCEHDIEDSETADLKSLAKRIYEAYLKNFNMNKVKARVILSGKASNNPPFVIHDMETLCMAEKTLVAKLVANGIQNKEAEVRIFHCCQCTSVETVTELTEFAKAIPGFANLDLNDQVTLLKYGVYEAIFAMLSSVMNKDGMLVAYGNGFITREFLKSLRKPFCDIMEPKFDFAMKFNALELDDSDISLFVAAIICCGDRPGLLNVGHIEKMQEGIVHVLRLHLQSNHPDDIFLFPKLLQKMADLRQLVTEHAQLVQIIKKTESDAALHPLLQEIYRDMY
Cellular tumor antigen p53 (Homo sapiens), sequence (P04637 whole entry, looked up): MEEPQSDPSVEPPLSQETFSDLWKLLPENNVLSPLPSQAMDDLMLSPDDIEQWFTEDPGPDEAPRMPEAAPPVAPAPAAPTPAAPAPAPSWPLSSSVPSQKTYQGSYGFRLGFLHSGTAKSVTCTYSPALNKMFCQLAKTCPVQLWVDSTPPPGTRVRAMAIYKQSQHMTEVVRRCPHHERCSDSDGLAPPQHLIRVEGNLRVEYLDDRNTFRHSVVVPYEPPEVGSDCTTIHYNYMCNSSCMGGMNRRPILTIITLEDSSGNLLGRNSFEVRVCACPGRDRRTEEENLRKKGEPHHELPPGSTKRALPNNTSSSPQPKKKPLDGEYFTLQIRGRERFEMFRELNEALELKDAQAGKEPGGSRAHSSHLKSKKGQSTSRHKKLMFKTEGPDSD
Transcription factor E2F1 (Homo sapiens), sequence (Q01094 whole entry, looked up): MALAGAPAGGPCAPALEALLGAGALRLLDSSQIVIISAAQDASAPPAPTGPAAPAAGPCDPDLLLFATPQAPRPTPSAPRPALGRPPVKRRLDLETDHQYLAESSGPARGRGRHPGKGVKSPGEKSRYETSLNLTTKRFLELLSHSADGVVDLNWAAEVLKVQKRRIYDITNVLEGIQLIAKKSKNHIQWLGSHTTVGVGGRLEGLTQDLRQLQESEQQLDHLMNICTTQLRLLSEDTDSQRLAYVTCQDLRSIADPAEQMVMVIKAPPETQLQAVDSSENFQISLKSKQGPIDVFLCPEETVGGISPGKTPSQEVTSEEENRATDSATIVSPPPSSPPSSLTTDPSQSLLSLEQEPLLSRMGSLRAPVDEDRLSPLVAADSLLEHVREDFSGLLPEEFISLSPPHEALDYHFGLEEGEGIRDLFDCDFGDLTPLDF
human Thyroid Receptor alpha (THRa1), THRA (gene 7067), sequence (P10827 whole entry, looked up, the tested form may be a part): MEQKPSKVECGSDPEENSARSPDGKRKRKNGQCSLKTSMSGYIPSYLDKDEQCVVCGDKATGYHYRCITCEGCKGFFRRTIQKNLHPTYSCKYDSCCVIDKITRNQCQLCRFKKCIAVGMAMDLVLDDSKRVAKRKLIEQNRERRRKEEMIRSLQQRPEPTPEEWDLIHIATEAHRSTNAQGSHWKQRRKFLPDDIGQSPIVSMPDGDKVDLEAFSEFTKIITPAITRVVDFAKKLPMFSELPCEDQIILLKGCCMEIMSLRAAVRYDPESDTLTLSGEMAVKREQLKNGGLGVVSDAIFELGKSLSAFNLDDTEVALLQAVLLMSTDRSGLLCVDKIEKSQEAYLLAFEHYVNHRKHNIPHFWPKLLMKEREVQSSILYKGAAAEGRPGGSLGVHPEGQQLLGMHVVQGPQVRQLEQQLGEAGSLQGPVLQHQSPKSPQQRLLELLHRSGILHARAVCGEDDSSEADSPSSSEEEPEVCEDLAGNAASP
Retinoic acid receptor RXR-alpha (Homo sapiens), sequence (P19793 whole entry, looked up, the tested form may be a part): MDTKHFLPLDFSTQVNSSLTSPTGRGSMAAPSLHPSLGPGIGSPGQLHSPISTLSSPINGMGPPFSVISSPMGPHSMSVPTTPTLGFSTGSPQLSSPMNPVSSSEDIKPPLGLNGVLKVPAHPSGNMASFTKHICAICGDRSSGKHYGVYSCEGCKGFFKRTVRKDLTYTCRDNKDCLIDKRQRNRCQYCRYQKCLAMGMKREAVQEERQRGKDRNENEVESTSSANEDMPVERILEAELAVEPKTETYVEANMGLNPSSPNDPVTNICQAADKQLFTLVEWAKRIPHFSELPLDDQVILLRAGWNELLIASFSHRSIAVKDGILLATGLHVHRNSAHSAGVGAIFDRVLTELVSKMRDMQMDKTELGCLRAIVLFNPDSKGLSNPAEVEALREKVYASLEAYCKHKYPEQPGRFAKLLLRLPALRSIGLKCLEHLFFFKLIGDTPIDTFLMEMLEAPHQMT

CCCC=NO
not listed: [17] | [18] | [19] | [20]
inactive: all other assays above

N#CC(c1ccccc1)c1ccccc1
active: [5] 11.1 µM | [9] 83.2 µM
not listed: [1] | [6] | [7] | [8] | [15] | [16]
inactive: all other assays above

CCC(C)c1cc([N+](=O)[O-])cc([N+](=O)[O-])c1OC(=O)C=C(C)C (stereo not drawn)
active: [2] 151 µM | [3] 24.8 µM | [7] 25.8 µM | [9] 1.05 µM | [12] 13.8 µM | [13] 13.9 µM | [14] 10.3 µM | [20] 14.3 µM
not listed: [5] | [11] | [16] | [17]
inactive: all other assays above

C[C@]12CC[C@H]3[C@@H](CC[C@@]45O[C@@H]4C(O)=C(C#N)C[C@]35C)[C@@H]1CC[C@@H]2O
inactive: [1] | [2] | [4] | [19] | [6] | [9] | [10] | [11] | [13] | [14] | [15]
active: [7] 63.3 µM | [12] 64.6 µM and 35.9 µM | [13] 67 µM | [14] 68.6 µM

COc1cc(OC)c(OC)cc1C=O
active: [5] 50.5 µM
not listed: [1] | [2] | [8] | [11] | [16] | [19]
inactive: all other assays above

CC[N+](=O)[O-]
not listed: [2] | [3] | [6] | [10] | [16] | [18]
inactive: all other assays above

CCCCCCCCCCCC#N
active: [3] 163 µM | [6] 128 µM | [7] 141 µM | [9] 80.6 µM
not listed: [5]
inactive: all other assays above
